Reference: PubChem BioAssay (NCI)
About 83,000 compounds went through this panel and 20% of them were active in at least one assay; those are over-represented in the sample as a whole.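 Single-dose data. Exposure time 48 hours. Values below 10 considered active.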 A number with no mark means an inactive call. Activity calls are given as the source filed them.

Key:
Assay in all cases: NCI-60 one-dose screen, 48 h (100 = growth as untreated, 0 = no growth, -100 = all killed)
Conditions in all cases: 10 µM unless noted
OVCAR-8 ovarian = test system: OVCAR-8 ovarian
OVCAR-5 ovarian = test system: OVCAR-5 ovarian
OVCAR-4 ovarian = test system: OVCAR-4 ovarian
SK-OV-3 ovarian = test system: SK-OV-3 ovarian
IGROV1 ovarian = test system: IGROV1 ovarian
OVCAR-3 ovarian = test system: OVCAR-3 ovarian
HS 578T breast = test system: HS 578T breast
NCI/ADR-RES ovarian = test system: NCI/ADR-RES ovarian
T-47D breast = test system: T-47D breast
BT-549 breast = test system: BT-549 breast
MDA-MB-435 melanoma = test system: MDA-MB-435 melanoma
SW-620 colon = test system: SW-620 colon
MCF7 breast = test system: MCF7 breast
HCT-116 colon = test system: HCT-116 colon
HCC-2998 colon = test system: HCC-2998 colon
KM12 colon = test system: KM12 colon
RPMI-8226 leukemia = test system: RPMI-8226 leukemia

Compound | growth (OVCAR-8 ovarian) | growth (OVCAR-5 ovarian) | growth (OVCAR-4 ovarian) | growth (SK-OV-3 ovarian) | growth (IGROV1 ovarian) | growth (OVCAR-3 ovarian) | growth (HS 578T breast) | growth (NCI/ADR-RES ovarian) | growth (T-47D breast) | growth (BT-549 breast) | growth (MDA-MB-435 melanoma) | growth (SW-620 colon) | growth (MCF7 breast) | growth (HCT-116 colon) | growth (HCC-2998 colon) | growth (KM12 colon) | growth (RPMI-8226 leukemia)
COc1ccc(-c2nc3ccccc3n3cccc23)cc1 | 103% | 113% | 99.8% | 122% | 47.1% | 101% | 111% | 107% | 107% | 95.4% | 126% | 101% | 81.9% | 92% | 110% | 99% | 
C[N+](C)(C)CCCCCCCCCC[N+](C)(C)C | 98.7% | 117% | 87.2% | 106% | 91.5% | 105% |  | 98.4% | 88.6% | 78.7% | 103% | 95.8% | 91% | 106% | 105% | 103% | 96%
O=C1Nc2ccccc2/C1=C\c1nc(C2CCN(S(=O)(=O)c3ccc(F)cc3)CC2)n2ccccc12 | 18% | 88% | 13.6% | 57.8% | 57% |  | 19% | 17% | 48.1% | 2.09% (active) | 70.8% | 82.8% | 48.7% | 64.8% | 59.8% | 65.8% | 94.3%
COc1cc(NC(=O)CSc2nc3ccc(Cl)cc3c(=O)n2Cc2ccccc2)cc(OC)c1OC | 68.7% | 85.4% | 81.1% | 72% | 84.9% | 77.7% | 47.4% | 67.7% | 55.7% | 31.2% | 78.2% | 81.6% | 70.2% | 51.6% | 90.5% | 51.5% | 
CN(C)CCCN1c2ccccc2CCc2ccccc21 | 97.4% | 103% | 68.7% |  | 94.8% | 116% | 103% | 107% | 91.8% | 95.8% | 102% | 111% | 80.5% | 96.6% | 99.7% | 103% | 99.4%
COc1ccc(-c2cc(-c3cc4ccccc4oc3=O)n(-c3ccccc3)n2)cc1 |  | 91.1% | 13.2% | 76.7% | 14% | 68.2% | 66.4% | 69.5% | 73.1% | 75.1% | 100% | 66.6% | 76% | 2.14% (active) |  | 69.3% | 86.4%
CCC(=O)OCc1ccc(OC)cc1 | 102% | 95% | 107% | 108% | 102% | 110% | 135% | 99.4% | 103% | 104% | 112% | 111% | 107% | 98.7% |  | 137% | 107%
COc1cc(OC)c(C(=O)/C=C/c2cccc(OC(C)=O)c2)cc1CC=C(C)C |  | 107% | 75.1% | 102% | 59.2% | 37.7% | 99% | 72% | 52.3% | 81.8% | 73.6% | 35.5% | 44.6% | 47.1% | 72.9% | 68.8% | 7.53% (active)
O=P(O)(O)C(O)(Cc1cccnc1)P(=O)(O)O | 94.6% | 118% | 86.9% |  | 95.8% | 100% |  | 102% | 76.6% | 86.3% | 97.6% | 98.7% | 91.2% | 106% | 119% | 100% | 98.2%
N=C(N)c1ccc(NCCNc2ccc(C(=N)N)cc2)cc1 | 92.4% | 95.1% | 110% | 133% | 98.5% | 110% | 109% | 99% |  | 133% | 105% | 106% | 101% | 114% | 119% | 105% | 82.8%
CC1=CCC2C1CC=C(C)C(CC[C@H]1[C@@](C)(O)CCC3OC(C)(C)[C@H](OC(=O)c4ccccc4)CC[C@@]31C)C2(C)C (some centres not stated) | 87.4% | 100% | 71.5% | 93.8% | 102% | 72.8% | 110% | 95% | 74.4% | 106% | 86.8% | 80% | 74.9% | 51.5% | 97.9% | 98.9% | 
N/C(=C\C(=O)n1nc(-c2ccccc2)cc1N)c1ccccc1 | 60.6% | 70.9% | 72% | 65.5% | 16.5% | 20.2% | -6.87% (active) | 17% |  | 30.1% | -0.658% (active) | 36.1% | 35% | 27.4% | 43.9% | 30% | 42.8%
COc1ccc(C2NC(=O)c3cc4c(cc3N2)OCO4)cc1 (configuration not stated) | 22.3% | 45.3% | 59.5% | -7.72% (active) | 42.8% |  | 16.4% | 3.94% (active) | 65.5% | 59.1% | -41.6% (active) | 24.1% | 18.2% | 14.1% | 9.52% (active) | 9.55% (active) | 27.8%
COc1ccc2nc(-c3ccc(-c4noc(-c5ccc(Cl)cc5)n4)cc3)[nH]c2c1 | 74.1% | 92.6% | -25.9% (active) | 90.7% | 78.1% | 64.9% | 62.1% | 47.1% | 67.3% | 74.8% | 60.2% | 49.6% | 46.4% |  | 93.6% | 53.3% | 101%
COc1ccc(C(=O)N2N=C(c3ccc(F)cc3)CC2c2cn(-c3ccccc3)nc2-c2ccccc2)cc1 (configuration not stated) | 39.4% | 95.6% | 68.2% | 62% | 85% | 45.8% | 83.7% | 34.9% | 50.6% | 77.3% | 62.5% | 47.3% | 33.7% | 7.49% (active) |  | 50.6% | 62%
Clc1cc2nc(-c3ccccc3)c(-c3ccccc3)nc2cc1Cl | 112% | 98.6% | 86.9% | 89.3% | 65.6% | 92.1% | 93.7% | 98.5% | 76.6% | 118% | 108% | 89.7% | 78.1% | 84.8% | 94.1% | 92% | 
O=C(CCCN1CCC(O)(c2ccc(Br)cc2)CC1)c1ccc(F)cc1 | 79.3% | 80% | 64.7% | 86% | 74% | 90% |  | 74% | 70.5% | 60.6% | 65.4% | 78.1% | 70.4% | 38.9% | 71% | 83.5% | 73.4%
O=C(/C=C/c1ccco1)c1ccccc1O | 104% | 101% | 106% | 115% | 104% | 97% | 120% | 97.7% | 77.7% | 95.6% | 113% | 99.7% | 41.3% | 96.8% |  | 99.8% | 92.4%
NC(N)=N/N=C/c1ccc(Cl)cc1 | 88.3% | 89.6% |  | 76.5% | 97.6% | 56.8% | 75.4% | 79.9% | 91.5% | 77.4% | -53.2% (active) | 24.5% | 23.5% | 50.8% | 86.8% | 15.5% | 
COc1cc(NC(=O)CSc2nc3ccc(Cl)cc3c(=O)n2-c2ccccc2)cc(OC)c1OC | 93.2% | 96.3% | 85.7% | 101% | 91.5% | 97% | 81.5% | 90.8% | 85.4% | 78.9% | 101% | 101% | 99.1% | 92.5% | 106% | 100% | 
Cn1c(=O)c2c(nc(N/N=C/c3ccccc3Cl)n2C)n(C)c1=O | 98.6% | 95.7% | 115% |  | 102% | 119% | 137% | 97.3% | 105% | 102% | 109% | 108% | 96.2% |  |  | 140% | 111%
CCOC(=O)c1cnc(SCC)nc1SC#N | 96.8% | 94% |  | 115% | 98.7% | 87.3% | 121% | 100% | 80.8% | 115% | 77.5% | 60% | 87.7% | 64.2% | 108% | 101% | 
COC(=O)c1ccc2c(c1)nc(-c1ccc(Cl)cc1)n2-c1cc(C(C)(C)C)[nH]n1 | 83.1% | 121% | 81.4% | 104% | 54.2% | 41.9% | 53.3% | 14.2% |  | 43.9% | -12.3% (active) | 49.1% | 25.1% | 28.5% | 68.1% | 34.6% | 56.8%
NC(N)=N/N=C/c1cccc(Cl)c1Cl | 87.5% | 85% |  | 80% | 86.5% | 72.8% | 71.3% | 75.7% | 81.5% | 65.9% | 4.26% (active) | -4.72% (active) | 17.6% | 67.9% | 7.38% (active) | 10.5% | 
